Tg IFNy HTS – inhibitors of Toxoplasma gondii growth with IFN-gamma; Toxoplasma gondii growth in IFN-gamma-treated host cells; stronger effect = lower value; activity change, negative = inhibition, % (no concentration beside the values); 69,000 compounds, 3.8% hits; AID 1259416; in the data active = activity change below about -70%, passing the limit was not always enough;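 also: host cells are HeLa cells infected with Toxoplasma gondii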
Of the large screens only hits and unclear results are named; the others gave an inactive call; ! = repeats disagree. The sample as a whole holds a higher share of hits than the screen did.

COc1cc(NC(=O)Nc2ccc(-c3nc(-c4ccccc4)co3)cc2)cc(OC)c1OC	Tg IFNy HTS -87.7
C=CCN1C(=O)CC2C1CCN2c1cnccn1 (stereo not drawn)	none
Cc1ccc2c(c1C)-n1cccc1C1(CCN(C(=O)c3ccccc3Br)CC1)N2	none
CN1CC2(CCN(C(=O)c3ccc4nc(CO)[nH]c4c3)C2)OC1=O (stereo not drawn)	none
Cn1cnc2c(NCc3ccccc3)nc(C3CCN(S(C)(=O)=O)CC3)cc21	none
CN(C)S(=O)(=O)c1ccc2c(c1)cc(C(=O)NCCc1ccccc1Cl)n2Cc1ccncc1	none
CCO[C@H]1CN(C(=O)NCc2ccccc2)[C@H]2COC[C@@H]12	none
Cc1cnn(Cc2nc(-c3ccc(NC(=O)c4cccc(Cl)c4)cc3)oc2C)c1	none
Cc1cccc(C(C(=O)NCc2nc(-c3cccnc3)no2)N(C)C)c1 (stereo not drawn)	none
O=C(Nc1ccc(F)cc1F)c1cccc(CN2[C@@H]3CC[C@H]2CC(O)C3)c1 (stereo partly drawn)	none
CN1C(=O)CCC12CCC(NC(=O)Cc1ccccc1)CC2 (stereo not drawn)	none
CCCN(CCC)CCNC(=O)C1=C(C)C(=O)OC12CCN(S(C)(=O)=O)CC2	none
CC(=O)c1ccc2c(c1)N(CCCN1CCC(CCO)CC1)c1ccccc1S2	none
Cc1cc(C)cc(CN2CCN(Cc3cnn(C)c3C3CC3)CC2=O)c1	none
CCC(C)[C@H]1O[C@]2(CC[C@@H]1C)C[C@@H]1C[C@@H](C/C=C(\C)[C@@H](OC3C[C@H](OC)C(O[C@H]4C[C@H](OC)[C@@H](O)[C@H](C)O4)[C@H](C)O3)[C@@H](C)/C=C/C=C3\CO[C@@H]4[C@H](O)C(C)=C[C@@H](C(=O)O1)[C@]34O)O2 (stereo partly drawn)	Tg IFNy HTS -80
COCCN1CCOCC12CCN(CC(C)(C)O)CC2	none
C[C@@H]1CN([C@@H](C)CO)C(=O)Cc2cc(NS(=O)(=O)c3ccc(Cl)cc3)ccc2O[C@@H]1CN(C)C(=O)Nc1ccc(C(F)(F)F)cc1	Tg IFNy HTS -79
Cc1c(CNC(=O)Nc2ccccc2)sc2ccccc12	Tg IFNy HTS -78.8
Cc1oc(-c2ccc(NC(=O)c3cccc(C(F)(F)F)c3)cc2)nc1Cn1cccn1	none
O=C(c1ccc(F)cc1F)N1CCC(c2nc3ccc(-c4cccnc4)cn3n2)CC1	none
Cc1cc(C(=O)NC(c2nnc3n2CCNCC3)C(C)C)nc(C)n1 (stereo not drawn)	none
CCOCC1CN(C(=O)CC2=CCCCC2)Cc2nnn(C)c21 (stereo not drawn)	none
COc1cccc(-c2cc(C(=O)N3CCCCC3CCN3CCCC3)[nH]n2)c1 (stereo not drawn)	none
O=C(N[C@H]1CCCNC1)c1cn(C/C=C/c2ccccc2)nn1	none
COc1ccc(CSc2nc(C)cc(C)c2C#N)cc1	none
O=C(Cn1ncc2c(N3CCCCC3)ncnc21)NC1CCN(Cc2ccccc2)CC1	none
Cc1cc(C)cc(NC(=O)CSc2nnnn2-c2ccc3c(c2)OCO3)c1	none
CC(=O)ON(CC(=O)Nc1ccccc1C(=O)c1ccccc1)C(C)=O	Tg IFNy HTS -77
CCCN(Cc1ccncc1)C(=O)c1n[nH]c2c1CC(C)CC2 (stereo not drawn)	none
CCN1CCC2(CN(Cc3cccnc3)CC23CCN(Cc2ccc(C)o2)CC3)C1=O (stereo not drawn)	none
Cc1noc(C[C@@H]2C[C@H]3CN(Cc4ccc(C)o4)C[C@H]3O2)n1	none
Cc1ccc(CN2C[C@H]3[C@H](N4CCOCC4)c4ccccc4[C@@H]3C2)o1	none
CN1C(=O)c2cc(NC(=O)c3cccc(F)c3)ccc2OC[C@H]2O[C@@H](CC(=O)NCC3CCCCC3)CC[C@H]21	Tg IFNy HTS -77!
Cc1noc(C)c1C(=O)Oc1ccccc1	none
Cc1ccc2[nH]cc(CCNC(=O)c3c(-c4ccccn4)noc3C)c2c1	none
COc1ccc(-c2nc3c(s2)CN(S(=O)(=O)c2ccc(C)c(C)c2)CC3)cc1OC	Tg IFNy HTS -98.4
Cc1ccc2nc(Cc3ccc(NC(=O)CCc4nc5ccccc5[nH]4)cc3)[nH]c2c1	none
CCN1[C@@H]2CCN(C(=O)c3cc(C)[nH]n3)CC[C@@H]2Oc2ccccc2S1(=O)=O	none
c1ccc2c(c1)CCN(C1CCN(Cc3cccc4nccnc34)CC1)C2	none
CCc1nc(OCC(=O)Nc2ccc(C(C)C)cc2)c2ccccc2n1	none
Cc1ccsc1[C@@H]1CCN(C(=O)c2nc3c(s2)CCCC3)C[C@H]1O	none
Cc1cc(C(=O)Nc2ccc3c(c2)C(=O)N(C)[C@@H]2CC[C@H](CC(=O)NCc4ccc(-c5ccccc5)cc4)O[C@@H]2CO3)no1	Tg IFNy HTS -87
COCCN1Cc2cccc(C(=O)NC(C)c3cc4cc(Cl)ccc4o3)c2C1=O (stereo not drawn)	none
Cc1cc2cc(NC(=O)c3ccc(-n4cnnc4)cc3)cc(Cl)c2o1	none
CC(C)(C)c1nnc(NC(=O)C2CC(=O)N(CCc3c[nH]c4ccc(F)cc34)C2)s1 (stereo not drawn)	none
Cn1cc(C2CC(=O)NC23CCN(C(=O)c2ccco2)CC3)cn1 (stereo not drawn)	none
COc1ccc(NC(=O)c2ccc3nc(-c4ccoc4)c(-c4ccoc4)nc3c2)cc1OC	none
CC[C@H](NC(=O)c1c(C)c(-c2ccccc2)nc2ccccc12)c1ccccc1	none
COCC(=O)NCCn1nc(-c2ccc(F)cc2)n(-c2ccc(C)cn2)c1=O	none
O=C(Nc1ccc(-c2noc(-c3cccs3)n2)cc1)c1cccc(Cl)c1	none
Cc1cccc(COCC2CC3OCCN(Cc4ccco4)C3C2)n1 (stereo not drawn)	none
COc1ccc(S(=O)(=O)N(Cc2nc(-c3ccccc3OC)oc2C)c2ccccc2OC)cc1	none
Cc1noc(C)c1Cc1c(C(=O)Nc2nc3c(s2)CCCCC3)noc1C	none
CCC(=O)N1Cc2ccccc2C2(CCN(Cc3cnn(C)c3)CC2)C1	none
Cc1nn(Cc2ccccc2)c(C)c1CN(CCN(C)C)Cc1ccncc1	none
COc1cccc(CNc2nc(-c3nnc(-c4cccc(Cl)c4)o3)nc3ccccc23)c1	Tg IFNy HTS -86
Cc1nc(C(=O)Nc2ccccc2Cl)cc2c1[nH]c1ccccc12	Tg IFNy HTS -81.2
COC(C(=O)N1N=C(c2c(-c3ccccc3)c3cc(Cl)ccc3[nH]c2=O)CC1c1ccccc1)c1ccccc1 (stereo not drawn)	Tg IFNy HTS -101.6
CCOc1ccccc1-c1nc(CN(c2ccc(OC)cc2)S(=O)(=O)c2ccc(C)cc2)c(C)o1	none
O=C1NCC(c2ccccc2)Oc2ccccc21 (stereo not drawn)	none
O=C(c1cccc(F)c1)N1CCN2C[C@H](OCC3CC3)C[C@@H]2C1	none
Cc1ccc2c(c1)c1nc3ccccc3nc1n2C	none
CCOC(=O)c1cn[nH]c1NC(=S)Nc1cccc(C(F)(F)F)c1	none
C[C@H](CO)N1C[C@H](C)[C@@H](CN(C)Cc2ccc(Oc3ccccc3)cc2)Oc2c(NC(=O)CCC(F)(F)F)cccc2C1=O	none
CN(C)CC(=O)N1CCC2(CC1)CC(=O)N(c1cccnc1)c1ccccc12	none
COc1cc2ncnc(Nc3ccc(F)c(Cl)c3)c2cc1NC(=O)/C=C/CN1CCCCC1	Tg IFNy HTS -82
CN1C(=O)c2cc(NC(=O)c3cccc(F)c3)ccc2OC[C@@H]2O[C@H](CC(=O)NCc3ccccc3Cl)CC[C@H]21	none
Cc1nnsc1C(=O)OCc1cc(F)cc(F)c1	Tg IFNy HTS -77.1
C=CCOc1ccc2c(=O)cc(C(=O)OCC)oc2c1CCC	none
C[C@@H]1CN([C@H](C)CO)C(=O)c2cccc(NC(=O)C3CCOCC3)c2O[C@@H]1CN(C)C(=O)Nc1cccc2ccccc12	none
Cc1oc(-c2ccc(C(=O)NCc3ccc(OC(C)C)cc3)cc2)nc1CN1CCc2ccccc21	Tg IFNy HTS -88.4
Cn1c(CNC(=O)c2ccc(Cl)cc2Cl)cc2ccccc21	none
Cc1ccc(-c2coc(-c3ccc(NC(=O)C(C)C)cc3)n2)c(C)c1	none
COc1ccc(OC)c(-c2cc(C(N)=O)ccc2C)c1	Tg IFNy HTS -76
Nc1nc(Cl)nc2c1ncn2C1OC(CO)C(O)C1F (stereo not drawn)	Tg IFNy HTS -78.4
COc1ccc(Cl)cc1Nc1nc(C)cc(C)c1C#N	Tg IFNy HTS -79.1
Cc1nc(OCC(=O)NCc2ccc3c(c2)OCO3)c2ccccc2n1	none
